Test results as given in ChEMBL document CHEMBL1961873, “Compounds: GSK PKIS; Assays: Nanosyn kinase panel” (2012).

Experiments:
[1] = biological target: High affinity nerve growth factor receptor (Homo sapiens) (UniProt P04629); details: at 1 µM;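 note: each value is the mean percent inhibition of TRKA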
[2] = biological target: BDNF/NT-3 growth factors receptor (Homo sapiens) (UniProt Q16620); details: at 0.1 µM
[3] = biological target: BDNF/NT-3 growth factors receptor (Homo sapiens) (UniProt Q16620); details: at 1 µM
[4] = biological target: NT-3 growth factor receptor (Homo sapiens) (UniProt Q16288); details: at 0.1 µM
[5] = biological target: NT-3 growth factor receptor (Homo sapiens) (UniProt Q16288); details: at 1 µM
[6] = biological target: T1, Tyrosine-protein kinase TXK (Homo sapiens) (UniProt P42681); details: at 0.1 µM
T1 sequence (whole entry): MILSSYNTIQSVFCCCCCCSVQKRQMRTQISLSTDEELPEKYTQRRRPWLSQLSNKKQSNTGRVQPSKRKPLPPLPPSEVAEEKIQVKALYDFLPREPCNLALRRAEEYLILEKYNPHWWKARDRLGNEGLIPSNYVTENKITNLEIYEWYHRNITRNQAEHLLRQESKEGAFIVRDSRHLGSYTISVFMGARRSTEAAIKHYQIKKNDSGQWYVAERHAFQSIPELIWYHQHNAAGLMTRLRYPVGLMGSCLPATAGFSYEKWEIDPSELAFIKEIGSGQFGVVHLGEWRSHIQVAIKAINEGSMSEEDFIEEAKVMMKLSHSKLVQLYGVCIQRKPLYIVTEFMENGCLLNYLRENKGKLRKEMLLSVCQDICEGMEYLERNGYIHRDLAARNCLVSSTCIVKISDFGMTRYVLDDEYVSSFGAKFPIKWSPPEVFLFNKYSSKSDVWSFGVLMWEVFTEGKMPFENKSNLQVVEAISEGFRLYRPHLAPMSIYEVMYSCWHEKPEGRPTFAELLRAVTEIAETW

[7] = biological target: T1, Tyrosine-protein kinase TXK (Homo sapiens); details: at 1 µM
[8] = biological target: Non-receptor tyrosine-protein kinase TYK2 (Homo sapiens) (UniProt P29597); details: at 0.1 µM;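 note: each value is a mean of the inhibition readings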
Sequence of Non-receptor tyrosine-protein kinase TYK2 (Homo sapiens) (P29597 whole entry): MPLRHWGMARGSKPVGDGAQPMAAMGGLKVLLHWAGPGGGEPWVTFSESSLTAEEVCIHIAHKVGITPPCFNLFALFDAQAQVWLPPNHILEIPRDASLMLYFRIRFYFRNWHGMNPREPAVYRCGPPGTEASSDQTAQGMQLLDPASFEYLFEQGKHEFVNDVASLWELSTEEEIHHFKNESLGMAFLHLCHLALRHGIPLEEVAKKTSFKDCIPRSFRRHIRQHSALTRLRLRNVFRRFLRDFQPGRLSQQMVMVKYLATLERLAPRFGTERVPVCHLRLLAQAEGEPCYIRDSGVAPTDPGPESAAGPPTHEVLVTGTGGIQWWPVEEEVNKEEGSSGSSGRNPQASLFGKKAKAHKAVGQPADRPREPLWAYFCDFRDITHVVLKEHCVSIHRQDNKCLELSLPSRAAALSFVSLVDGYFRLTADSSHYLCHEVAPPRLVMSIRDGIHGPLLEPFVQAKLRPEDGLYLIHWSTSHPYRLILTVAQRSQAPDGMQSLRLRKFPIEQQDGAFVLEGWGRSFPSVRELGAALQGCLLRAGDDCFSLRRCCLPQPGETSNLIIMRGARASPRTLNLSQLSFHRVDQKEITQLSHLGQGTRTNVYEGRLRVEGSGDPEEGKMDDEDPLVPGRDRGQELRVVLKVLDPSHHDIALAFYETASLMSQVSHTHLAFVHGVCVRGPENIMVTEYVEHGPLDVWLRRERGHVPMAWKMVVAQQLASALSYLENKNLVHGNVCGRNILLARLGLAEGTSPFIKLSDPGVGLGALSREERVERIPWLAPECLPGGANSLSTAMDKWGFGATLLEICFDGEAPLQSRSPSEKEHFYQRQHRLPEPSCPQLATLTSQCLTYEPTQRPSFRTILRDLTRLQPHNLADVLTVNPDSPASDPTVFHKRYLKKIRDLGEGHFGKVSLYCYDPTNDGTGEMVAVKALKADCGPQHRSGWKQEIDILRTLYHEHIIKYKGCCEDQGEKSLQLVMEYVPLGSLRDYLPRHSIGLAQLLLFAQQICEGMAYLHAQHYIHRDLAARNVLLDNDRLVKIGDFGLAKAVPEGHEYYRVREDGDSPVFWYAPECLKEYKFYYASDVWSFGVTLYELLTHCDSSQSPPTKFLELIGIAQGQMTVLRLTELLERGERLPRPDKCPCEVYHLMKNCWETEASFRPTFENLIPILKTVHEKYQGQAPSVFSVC

[9] = biological target: T2, Dual specificity protein kinase TTK (Homo sapiens) (UniProt P33981); details: at 1 µM;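 note: reported figures are mean TTK inhibition at 1 µM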
T2 sequence (whole entry): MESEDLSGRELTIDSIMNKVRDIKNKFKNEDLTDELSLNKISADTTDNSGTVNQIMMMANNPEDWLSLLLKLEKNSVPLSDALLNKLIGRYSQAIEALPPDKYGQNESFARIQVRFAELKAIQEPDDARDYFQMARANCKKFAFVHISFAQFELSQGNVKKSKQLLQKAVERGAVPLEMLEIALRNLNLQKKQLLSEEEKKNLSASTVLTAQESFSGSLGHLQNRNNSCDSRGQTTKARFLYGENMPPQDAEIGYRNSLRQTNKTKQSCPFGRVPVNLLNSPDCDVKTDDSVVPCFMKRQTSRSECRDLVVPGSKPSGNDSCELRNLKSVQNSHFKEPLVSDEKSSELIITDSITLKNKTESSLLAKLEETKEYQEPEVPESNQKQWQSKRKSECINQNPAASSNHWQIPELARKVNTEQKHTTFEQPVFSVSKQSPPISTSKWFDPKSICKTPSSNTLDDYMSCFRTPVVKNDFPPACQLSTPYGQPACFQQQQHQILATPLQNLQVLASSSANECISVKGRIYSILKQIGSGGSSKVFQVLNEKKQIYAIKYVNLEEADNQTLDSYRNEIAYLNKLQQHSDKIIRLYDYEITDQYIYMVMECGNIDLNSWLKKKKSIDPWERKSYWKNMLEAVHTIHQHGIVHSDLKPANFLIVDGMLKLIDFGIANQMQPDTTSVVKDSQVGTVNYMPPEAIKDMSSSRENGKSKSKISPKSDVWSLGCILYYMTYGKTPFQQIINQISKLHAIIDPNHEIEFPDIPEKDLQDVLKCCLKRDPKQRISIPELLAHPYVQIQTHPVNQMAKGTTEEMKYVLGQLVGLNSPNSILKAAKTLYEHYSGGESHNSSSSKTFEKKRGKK

[10] = biological target: T3, Aurora kinase A (Homo sapiens) (UniProt O14965); details: at 0.1 µM
T3 sequence (whole entry): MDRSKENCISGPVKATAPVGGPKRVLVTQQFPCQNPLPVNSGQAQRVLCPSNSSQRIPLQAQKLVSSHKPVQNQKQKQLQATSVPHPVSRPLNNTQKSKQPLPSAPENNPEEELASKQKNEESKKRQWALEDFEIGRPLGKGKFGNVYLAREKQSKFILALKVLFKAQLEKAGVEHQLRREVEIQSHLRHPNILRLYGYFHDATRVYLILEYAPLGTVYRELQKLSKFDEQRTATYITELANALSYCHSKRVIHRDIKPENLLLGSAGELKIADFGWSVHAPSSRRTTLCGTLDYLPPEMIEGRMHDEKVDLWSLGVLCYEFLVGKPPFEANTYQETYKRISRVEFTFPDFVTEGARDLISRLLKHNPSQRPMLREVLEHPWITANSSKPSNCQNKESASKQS

[11] = biological target: T3, Aurora kinase A (Homo sapiens); details: at 1 µM
[12] = biological target: Aurora kinase B (Homo sapiens) (UniProt Q96GD4); details: at 0.1 µM
Sequence of Aurora kinase B (Homo sapiens) (Q96GD4 whole entry): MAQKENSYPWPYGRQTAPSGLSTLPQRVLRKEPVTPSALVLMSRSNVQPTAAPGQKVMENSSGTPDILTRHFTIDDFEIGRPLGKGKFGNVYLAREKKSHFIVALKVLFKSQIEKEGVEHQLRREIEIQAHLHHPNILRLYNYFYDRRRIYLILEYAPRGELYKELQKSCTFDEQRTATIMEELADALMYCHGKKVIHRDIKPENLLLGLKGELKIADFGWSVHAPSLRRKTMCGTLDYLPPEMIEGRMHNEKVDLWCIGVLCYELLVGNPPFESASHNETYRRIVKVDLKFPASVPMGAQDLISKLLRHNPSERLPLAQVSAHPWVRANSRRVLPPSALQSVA

[13] = biological target: Aurora kinase B (Homo sapiens) (UniProt Q96GD4); details: at 1 µM
[14] = biological target: T4, Aurora kinase C (Homo sapiens) (UniProt Q9UQB9); details: at 0.1 µM
T4 sequence (whole entry): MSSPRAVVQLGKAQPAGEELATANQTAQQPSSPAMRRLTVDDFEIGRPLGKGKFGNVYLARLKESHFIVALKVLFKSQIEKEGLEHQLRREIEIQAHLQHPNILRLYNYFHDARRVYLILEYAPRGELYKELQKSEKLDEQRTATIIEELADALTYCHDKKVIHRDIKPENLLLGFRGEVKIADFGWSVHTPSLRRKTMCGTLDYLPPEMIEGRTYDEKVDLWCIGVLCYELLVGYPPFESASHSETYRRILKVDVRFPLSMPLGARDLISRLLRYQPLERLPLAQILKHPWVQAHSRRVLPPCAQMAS

[15] = biological target: T4, Aurora kinase C (Homo sapiens); details: at 1 µM
[16] = biological target: Serine/threonine-protein kinase 10 (Homo sapiens) (UniProt O94804); details: at 0.1 µM
Sequence of Serine/threonine-protein kinase 10 (Homo sapiens) (O94804 whole entry, looked up): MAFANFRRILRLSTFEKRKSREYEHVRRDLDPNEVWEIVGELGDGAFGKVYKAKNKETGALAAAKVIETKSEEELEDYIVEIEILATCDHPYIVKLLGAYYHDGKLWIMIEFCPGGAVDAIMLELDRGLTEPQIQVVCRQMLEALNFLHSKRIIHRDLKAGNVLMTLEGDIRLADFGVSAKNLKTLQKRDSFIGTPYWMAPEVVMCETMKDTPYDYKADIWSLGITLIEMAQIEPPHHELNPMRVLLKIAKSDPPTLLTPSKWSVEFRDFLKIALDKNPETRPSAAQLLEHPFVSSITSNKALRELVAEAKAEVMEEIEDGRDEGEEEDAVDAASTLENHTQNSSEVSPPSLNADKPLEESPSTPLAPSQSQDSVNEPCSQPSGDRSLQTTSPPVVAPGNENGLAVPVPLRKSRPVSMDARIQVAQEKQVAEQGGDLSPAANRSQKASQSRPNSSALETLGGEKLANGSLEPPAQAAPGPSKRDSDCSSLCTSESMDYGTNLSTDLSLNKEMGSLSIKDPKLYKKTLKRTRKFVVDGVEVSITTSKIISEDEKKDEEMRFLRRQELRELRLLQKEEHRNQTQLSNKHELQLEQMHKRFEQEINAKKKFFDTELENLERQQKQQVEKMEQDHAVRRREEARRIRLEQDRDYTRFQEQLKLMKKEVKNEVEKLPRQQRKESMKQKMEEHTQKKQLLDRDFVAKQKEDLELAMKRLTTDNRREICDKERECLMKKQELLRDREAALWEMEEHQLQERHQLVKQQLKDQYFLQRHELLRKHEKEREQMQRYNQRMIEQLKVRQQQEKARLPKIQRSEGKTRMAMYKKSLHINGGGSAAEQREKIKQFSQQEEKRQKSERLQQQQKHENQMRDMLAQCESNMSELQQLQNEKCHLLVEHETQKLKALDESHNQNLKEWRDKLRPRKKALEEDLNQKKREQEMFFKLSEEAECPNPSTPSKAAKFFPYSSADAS

[17] = biological target: Serine/threonine-protein kinase 10 (Homo sapiens) (UniProt O94804); details: at 1 µM
[18] = biological target: T5, Mitogen-activated protein kinase kinase kinase kinase 2 (Homo sapiens) (UniProt Q12851); details: at 0.1 µM
T5 sequence (whole entry): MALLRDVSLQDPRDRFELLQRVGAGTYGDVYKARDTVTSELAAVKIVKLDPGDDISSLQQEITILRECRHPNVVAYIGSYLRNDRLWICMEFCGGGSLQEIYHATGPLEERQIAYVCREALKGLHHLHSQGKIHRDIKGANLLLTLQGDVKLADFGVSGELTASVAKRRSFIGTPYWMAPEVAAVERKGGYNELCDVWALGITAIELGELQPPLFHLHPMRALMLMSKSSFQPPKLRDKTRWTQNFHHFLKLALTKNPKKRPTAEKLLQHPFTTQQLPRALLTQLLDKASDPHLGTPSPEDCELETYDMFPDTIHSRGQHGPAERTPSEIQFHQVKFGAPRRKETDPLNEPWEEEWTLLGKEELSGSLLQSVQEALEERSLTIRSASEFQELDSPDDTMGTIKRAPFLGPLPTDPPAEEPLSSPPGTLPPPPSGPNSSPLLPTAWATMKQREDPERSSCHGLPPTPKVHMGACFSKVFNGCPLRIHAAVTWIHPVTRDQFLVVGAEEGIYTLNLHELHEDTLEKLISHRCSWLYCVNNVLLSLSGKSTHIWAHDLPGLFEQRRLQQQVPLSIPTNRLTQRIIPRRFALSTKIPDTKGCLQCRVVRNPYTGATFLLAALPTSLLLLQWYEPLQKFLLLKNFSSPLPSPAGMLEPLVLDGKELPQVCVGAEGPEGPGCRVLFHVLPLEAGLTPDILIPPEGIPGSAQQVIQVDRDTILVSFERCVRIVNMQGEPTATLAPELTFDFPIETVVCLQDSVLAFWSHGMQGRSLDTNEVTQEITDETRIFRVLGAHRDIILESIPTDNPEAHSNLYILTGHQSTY

[19] = biological target: T5, Mitogen-activated protein kinase kinase kinase kinase 2 (Homo sapiens); details: at 1 µM
[20] = biological target: Mitogen-activated protein kinase kinase kinase kinase 4 (Homo sapiens) (UniProt O95819); details: at 0.1 µM
Sequence of Mitogen-activated protein kinase kinase kinase kinase 4 (Homo sapiens) (O95819 2-1239 limits assumed): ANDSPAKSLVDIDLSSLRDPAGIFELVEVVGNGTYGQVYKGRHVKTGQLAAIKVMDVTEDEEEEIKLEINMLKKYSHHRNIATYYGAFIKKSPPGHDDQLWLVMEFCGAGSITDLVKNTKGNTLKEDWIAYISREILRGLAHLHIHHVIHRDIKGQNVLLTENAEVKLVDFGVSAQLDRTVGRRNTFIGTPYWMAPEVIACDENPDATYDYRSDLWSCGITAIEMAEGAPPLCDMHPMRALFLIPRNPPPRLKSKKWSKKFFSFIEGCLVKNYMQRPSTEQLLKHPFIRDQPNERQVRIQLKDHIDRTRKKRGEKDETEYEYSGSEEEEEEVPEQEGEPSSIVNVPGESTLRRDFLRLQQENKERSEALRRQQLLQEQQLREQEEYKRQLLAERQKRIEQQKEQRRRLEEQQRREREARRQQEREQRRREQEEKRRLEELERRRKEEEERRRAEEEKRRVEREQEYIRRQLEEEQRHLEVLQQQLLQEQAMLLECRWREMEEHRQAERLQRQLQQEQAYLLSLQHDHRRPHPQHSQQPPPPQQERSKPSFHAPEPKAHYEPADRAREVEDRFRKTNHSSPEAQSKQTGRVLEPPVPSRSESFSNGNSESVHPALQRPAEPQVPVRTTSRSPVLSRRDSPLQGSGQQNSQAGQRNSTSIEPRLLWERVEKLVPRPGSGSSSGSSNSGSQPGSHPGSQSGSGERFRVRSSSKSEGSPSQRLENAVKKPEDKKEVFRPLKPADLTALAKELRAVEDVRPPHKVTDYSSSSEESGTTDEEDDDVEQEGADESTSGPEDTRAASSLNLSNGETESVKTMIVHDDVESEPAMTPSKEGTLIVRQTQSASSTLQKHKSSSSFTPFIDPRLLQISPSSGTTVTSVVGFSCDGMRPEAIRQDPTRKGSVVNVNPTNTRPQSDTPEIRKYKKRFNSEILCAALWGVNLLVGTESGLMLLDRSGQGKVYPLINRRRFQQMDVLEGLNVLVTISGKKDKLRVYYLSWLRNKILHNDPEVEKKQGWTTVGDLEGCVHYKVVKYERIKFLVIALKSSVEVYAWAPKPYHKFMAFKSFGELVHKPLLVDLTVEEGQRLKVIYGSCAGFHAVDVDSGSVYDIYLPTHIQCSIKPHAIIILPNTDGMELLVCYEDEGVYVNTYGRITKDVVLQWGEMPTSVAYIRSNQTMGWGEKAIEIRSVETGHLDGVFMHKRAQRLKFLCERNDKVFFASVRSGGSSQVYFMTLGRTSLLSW

Sequence of High affinity nerve growth factor receptor (Homo sapiens) (P04629 33-796 limits assumed): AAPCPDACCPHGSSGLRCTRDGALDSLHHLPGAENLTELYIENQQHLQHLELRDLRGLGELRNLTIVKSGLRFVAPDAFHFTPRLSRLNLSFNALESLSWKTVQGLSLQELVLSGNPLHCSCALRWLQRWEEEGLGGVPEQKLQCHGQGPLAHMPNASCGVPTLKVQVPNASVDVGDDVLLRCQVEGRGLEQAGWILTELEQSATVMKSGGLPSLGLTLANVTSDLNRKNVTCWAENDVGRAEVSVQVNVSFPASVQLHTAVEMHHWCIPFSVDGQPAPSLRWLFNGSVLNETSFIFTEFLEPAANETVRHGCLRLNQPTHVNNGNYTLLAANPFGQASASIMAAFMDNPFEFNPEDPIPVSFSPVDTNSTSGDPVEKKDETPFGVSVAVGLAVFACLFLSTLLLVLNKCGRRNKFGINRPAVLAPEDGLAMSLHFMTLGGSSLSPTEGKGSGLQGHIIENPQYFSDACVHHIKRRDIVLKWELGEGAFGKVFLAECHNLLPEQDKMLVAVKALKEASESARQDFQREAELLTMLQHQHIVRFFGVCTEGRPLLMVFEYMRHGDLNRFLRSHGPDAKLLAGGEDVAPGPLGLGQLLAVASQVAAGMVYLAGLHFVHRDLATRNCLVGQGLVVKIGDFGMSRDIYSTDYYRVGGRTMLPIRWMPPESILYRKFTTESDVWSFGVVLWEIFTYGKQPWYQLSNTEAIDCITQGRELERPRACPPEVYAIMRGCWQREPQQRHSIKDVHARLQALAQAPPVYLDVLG

Row | SMILES | inhibition [1] [%] | inhibition [2] [%] | inhibition [3] [%] | inhibition [4] [%] | inhibition [5] [%] | inhibition [6] [%] | inhibition [7] [%] | inhibition [8] [%] | inhibition [9] [%] | inhibition [10] [%] | inhibition [11] [%] | inhibition [12] [%] | inhibition [13] [%] | inhibition [14] [%] | inhibition [15] [%] | inhibition [16] [%] | inhibition [17] [%] | inhibition [18] [%] | inhibition [19] [%] | inhibition [20] [%]
1 | COc1cc2ncn(-c3cc(OCc4ccccc4C(F)(F)F)c(C(C)=O)s3)c2cc1OC | 1.61 | 1.74 | 2.56 | 0.64 | 4.16 | -0.06 | 5.24 | -1.78 | 8.19 | 2.64 | 4.46 | 7.82 | 9.68 | 3 | 11.9 | 10.5 | 42.8 | 2.18 | 7.42 | 4.05
2 | COc1cc(Nc2ncc(-c3ccccc3)o2)cc(OC)c1OC | 23.1 | 2.41 | 28.3 | 2.64 | 25.2 | 1.07 | 16.2 | -2.24 | -1.01 | 15.7 | 75.5 | 10.1 | 50 | 8.67 | 71.8 | 1.37 | 11.1 | 2.15 | 11.5 | 2.13
3 | COc1cc2ncn(-c3cc(OCc4cccs4)c(C(N)=O)s3)c2cc1OC | 8.7 | 3.23 | 16.9 | 6.48 | 27.2 | 0.76 | 5.11 | -2.34 | 7.37 | -6.64 | 13.4 | 2.98 | 20 | -0.54 | 10.1 | 75.9 | 93.5 | 10.8 | 36 | 18.7
4 | COc1cccc(/C=N/Nc2ncnc3c2cnn3-c2cccc(OC)c2)c1 | 4.58 | 2.99 | 5.56 | 1.57 | 2.15 | 3.48 | 2.61 | -3.27 | 9.42 | 2.87 | 3.52 | 2.75 | 5.96 | 0.31 | 3.9 | 5.31 | 6.35 | -0.07 | 2.67 | 7.63
5 | COc1ccc2cc(-c3c(-c4ccncc4)nc(-c4ccc(S(C)(=O)=O)cc4C)n3C)ccc2c1 | 0.55 | 2.95 | 3.12 | 2.38 | 4.11 | 3.55 | 5.35 | -5.17 | 8.65 | 2.7 | 17.6 | 4.05 | 16.2 | 1.31 | 12.7 | 43.9 | 95.3 | 0.86 | 0.3 | 4.65
6 | C[C@@H](Oc1cc(-n2cnc3ccc(OC4CCN(C)CC4)cc32)sc1C(N)=O)c1ccccc1Cl | 8.12 | 3.68 | 7.84 | 2.56 | 9.09 | 3.26 | 19 | -3.41 | 8.91 | -0.97 | -0.02 | -0.58 | 1.75 | -3.34 | -1.29 | 50.1 | 81.4 | 2.18 | 18.4 | 3.22
7 | CNC(=O)c1cncc(/C=C/c2c(C)cccc2C)c1 | 0.47 | 0.05 | 0.22 | 0.47 | 1.16 | 5.71 | 35.6 | -0.15 | 5.33 | -1.77 | -0.78 | -3.36 | -3.06 | -3.26 | -9.54 | 1.24 | 10.3 | 0.91 | 4.59 | 4.81
8 | NS(=O)(=O)c1ccc(N/N=C2\C(=O)Nc3ccc(C(=O)NCCCn4ccnc4)cc32)cc1 | 12 | 9.05 | 43.2 | 9.74 | 44.2 | 3.46 | 4.42 | -2.26 | 71.3 | 5.44 | 49.9 | 1.38 | 17.8 | 3.31 | 23.2 | 6.25 | 12.2 | 3.32 | 8.35 | 10.8
9 | COc1cccc(-n2cnc3c(N/N=C/c4ccncc4)ncnc32)c1 | 7.04 | 0.22 | 6.69 | 0.58 | 9.77 | -1.8 | 4.69 | 3.07 | 5.77 | -0.8 | 13 | 0.64 | 7.54 | 0.73 | -1.49 | 4.49 | 16.3 | 1.19 | 1.25 | 1.22
10 | O=C1Nc2ccc(I)cc2C1=Cc1cc(Br)c(O)c(Br)c1 | 7.89 | 2.53 | 5.74 | 1.67 | 6.01 | 7.46 | 6.98 | -1.21 | 13.3 | 3.6 | 9.69 | 1.83 | 3.08 | 0.09 | 4.11 | 4.81 | 7.92 | 0.93 | 3.6 | 31.7
11 | COc1cc(Nc2ncc3c(C)nc(-c4cccc(C(F)(F)F)c4)n3n2)cc(OC)c1OC | 7.83 | 4.54 | 16.5 | 4.76 | 11 | 3.45 | 16.6 | -1.61 | 14.4 | 2.65 | 36.2 | 4.06 | 14.4 | 1.2 | 11.3 | 6.36 | 12.5 | -0.1 | 7.98 | 11.3
